Measured values reported in PubChem BioAssay.
The list shows a part of the results. Unmarked numbers belong to inactive results. Calls of active or inactive are those of the source.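 How the source made its calls, unless noted: active means mean inhibition over three repeats above a set limit taken from the earlier primary screen (cut at about 38% in these data); inactive means the rest.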

Test system: not listed separately
Assay: Gal4-VP16 luciferase reporter inhibitors, counter-screen for COUP-TFII antagonist project, cell-based, luminescence, HEK293 (AID 687007; in the data active means inhibition above about 13%)
Conditions: at 8.5 µM, stronger effect = higher value

Structure (SMILES) | inhibition [%]
COc1cccc(CNc2nc(NCc3cccs3)nc3ccsc23)c1 | -0.37
CCCOc1ccc(Cc2c(Cl)nc(SC)nc2NC)cc1 | 2.67
C#Cc1ccc(NC(=O)C2(C)CCN2C(=O)Cc2ccc(-c3ccccc3)cc2)cc1 (stereo unspecified) | 6.08

Target: COUP transcription factor 2 (Homo sapiens) (UniProt P24468)
Assay: NR2F2 transcriptional activity inhibitors, confirmation, cell-based, luciferase reporter, HEK293, triplicate (AID 687008);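 further: 100% = cells given the luciferase reporter alone without the COUP-TF2 vector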
Conditions: HEK293 NGFI-A luciferase reporter, luminescence; at 8.5 µM; stronger effect = higher value

Sequence of COUP transcription factor 2 (Homo sapiens) (P24468 whole entry, looked up): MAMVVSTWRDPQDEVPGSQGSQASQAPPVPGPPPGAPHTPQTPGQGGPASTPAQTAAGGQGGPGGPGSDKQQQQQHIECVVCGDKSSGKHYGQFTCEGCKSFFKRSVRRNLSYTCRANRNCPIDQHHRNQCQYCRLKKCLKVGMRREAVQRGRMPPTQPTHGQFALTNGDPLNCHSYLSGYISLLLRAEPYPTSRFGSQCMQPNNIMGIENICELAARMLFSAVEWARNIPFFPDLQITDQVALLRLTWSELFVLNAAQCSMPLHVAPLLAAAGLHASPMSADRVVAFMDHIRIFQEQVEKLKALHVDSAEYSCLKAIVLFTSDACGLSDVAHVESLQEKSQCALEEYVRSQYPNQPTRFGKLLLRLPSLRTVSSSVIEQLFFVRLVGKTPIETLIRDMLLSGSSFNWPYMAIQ

Structure (SMILES) | inhibition
COc1cccc(CNc2nc(NCc3cccs3)nc3ccsc23)c1 | 13.2%
CCCOc1ccc(Cc2c(Cl)nc(SC)nc2NC)cc1 | 44.7% (active)
C#Cc1ccc(NC(=O)C2(C)CCN2C(=O)Cc2ccc(-c3ccccc3)cc2)cc1 (stereo unspecified) | 44.2% (active)
